In all, about 150,000 compounds went through this assay and about 100 (0.067%) were called active. Many of the other results were omitted from the sample, so actives are more common in it than they were. Values without a mark were called inactive.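 How the source made its calls: active means inhibition above the mean plus 3 SD of compounds within the control limits, set per campaign (cut at about 38% in these data); inactive means the rest.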

This assay in a line: late stage P. falciparum gametocyte viability inhibitors, primary screen, ATP luminescence, HTS (AID 743093).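 Further: 0% = DMSO wells and 100% = medium only without gametocytes.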 The note with it: P. falciparum stage V gametocytes, 24 h, at 10.9 µM, active compounds read high.
As usually defined, the inhibition is the change of the read-out against control, counted positive when it falls. `CC(=O)c1ccc(N2Cc3ccccc3C2)cc1`: the inhibition is 9.41%.

As to `COc1cc(OC)cc(-c2c(-c3cccs3)c3cc(-c4ccc(OC)nc4)ccc3n2C)c1`, the inhibition was -3.15%. For `Cc1cc(C)cc(NC(=O)NC2CCN(CC(=O)Nc3cccc(Cl)c3C)CC2)c1`, the inhibition is -10.3%. The figure for `C[C@@H]1NC(=O)[C@@]2(C)[C@@H](c3ccccc3)[C@H]3COc4ccccc4[C@@H]3N2C1=O` is -7.28%. Consider `O=C1CC(=O)Nc2cc(S(=O)(=O)N3CCN(c4cccc(C(F)(F)F)c4)CC3)ccc2N1`, for which the inhibition was 38.8% (active). The figure for `CC(=O)NS(=O)(=O)c1ccc(N/C(N)=N/c2nc(C)cc(C)n2)cc1` is 11.7%. Under `CCOc1cc2ccccc2cc1C(=O)Nc1ccccn1` stands 3.24%; under `CCCCC(CC)CNCc1cccn1CCN1CCOCC1` (configuration not stated), -25.6%. The figure for `O=c1[nH]cnc(O)c1C(c1ccc(F)cc1)c1c(O)nc[nH]c1=O` is 0.56%.

Consider `COc1ccc(CCNC(=O)Cc2ccc(C)cc2)cc1OC`, for which the inhibition is -9.83%.

On to `O=C(c1ccco1)N1CCN(C(=O)C2c3ccccc3Oc3ccccc32)CC1`, for which the inhibition was 42.8% (active). Regarding `CC(=O)C(C)n1cnc2scc(-c3ccc(C)cc3)c2c1=O` (configuration not stated), the inhibition was 13.9%. Turning to `CC(C)CCN1NC2(CCC(C)CC2)NC1=S` (configuration not stated), the inhibition is 0.86%. Under `O=C(CCc1ccccc1)Nc1ncc([N+](=O)[O-])s1` stands -11.7%; under `Cc1ccc(S(=O)(=O)NCCCn2ccnc2)cc1C(=O)NC(C)C`, 2.4%; under `COc1cccc(CNc2ncc(-c3ccccc3)n2C)c1`, -4.96%. As for `Cc1ccccc1Nc1c(-c2ccccc2)nc2ncccn12`, the inhibition is -29.5%. The figure for `CCOC(=O)[C@H]1[C@H]2COc3cc(OC)ccc3[C@@H]2N2C(=O)CN(Cc3ccc(Cl)cc3)C(=O)[C@@]12C` is -23.5%; for `O=[N+]([O-])c1ccccc1/C=C/CN1CCCC(CO)C1` (configuration not stated) it is -16.5%; for `COC(=O)C1(C)NC(c2ccc(F)cc2)C2C(=O)N(c3ccccc3)C(=O)C21` (configuration not stated) it is -19.3%. Under `Cc1cccc(NC(=O)CCN2CC(C)CC(C)C2)c1` (configuration not stated) stands -2.59%; under `Cc1cccc(C)c1OCCN1CCOCC1`, -12.2%; under `CC1CN(c2nc(Nc3ccccc3)nc(N)c2[N+](=O)[O-])CC(C)O1` (configuration not stated), -1.38%. The figure for `Cc1ccc(C)c(SCc2nc3sc(C(=O)O)c(C)c3c(=O)[nH]2)c1` is 8.97%; for `O=C(Nc1cccc(S(=O)(=O)NC2=NCCC2)c1)C1CCCCC1` it is -1.09%.

In the case of `CC(C)(C)OC(=O)Nc1ccc([C@@H](NC(=O)OC(C)(C)C)C(=O)OC(C)(C)C)cc1`, the inhibition was -5.54%. The figure for `O=C(CN1CCCCCC1)Nc1ccc(Br)cc1[N+](=O)[O-]` is -7.18%; for `CCOC(=O)[C@H]1[C@H]2COc3ccccc3[C@@H]2N2C(=O)CN(Cc3ccccc3)C(=O)[C@@]12C` it is -1.62%. The figure for `CN(Cc1ccccc1)Cc1ccccc1F` is 19.5%; for `C/C(Cc1ccccc1)=N\NC(=O)CNC(=O)c1ccc2c(c1)OCCO2` it is -4.02%; for `CCn1c(SCC(=O)N/N=C/c2ccncc2)nc2ccccc21` it is -15.2%. For `CCOC(=O)CSc1nc(C)c(Oc2ccc(Cl)cc2Cl)c(=O)[nH]1`, the inhibition was -4.17%. The figure for `O=C(Cc1ccc(Br)cc1)NCCc1ccccc1` is 15.4%. Under `COc1ccc(CCN2C(=O)C(C)=C(C)C2=O)cc1OC` stands -7.13%; under `CCc1cc(CNC(=O)CC2C(=O)NCCN2Cc2ccccc2C(F)(F)F)on1` (configuration not stated), -0.11%. The figure for `CCN(CC)CCCNC(=S)N(CCO)Cc1cc2cc3c(cc2[nH]c1=O)OCO3` is 4.58%.

Take `Cc1cc(C)n(-c2nc(O)cc(=O)[nH]2)n1`: the inhibition was 9.58%. For the molecule `COc1ccc(C)cc1NC(=O)CNCc1cccs1`, the inhibition was 7.68%.

Turning to `COc1cc(NC(=O)c2ccc(-c3csc(C)n3)cc2)c(OC)cc1Cl`, the inhibition is -9.66%. The figure for `COc1ccc(OCC(O)CN(C)C(=O)C(C)Oc2ccccc2)cc1` (configuration not stated) is -38.3%; for `CC(=O)NS(=O)(=O)c1ccc2c(c1)Cc1cc(S(=O)(=O)NC(C)=O)ccc1-2` it is -9.24%; for `CCCn1c(=O)c(C(=O)Nc2cc(C)ccn2)c(O)c2ccccc21` it is -14.8%. In the case of `CCC(C)CCN1CCN=C1N(C)C` (configuration not stated), the inhibition is 4.3%.

Regarding `CC(C)=CCN1CCN(CCCc2ccccc2)CC1CCO` (configuration not stated), the inhibition was 26.8%. `CC(=O)Nc1ccc(Oc2ccc3c(c2)C(=O)NC3=O)cc1`: the inhibition was 10.6%. Under `Cc1cc(-c2n[nH]c(=S)n2/N=C/c2ccco2)n[nH]1` stands 9.38%; under `COc1ccccc1-c1nnc(-c2ccc(F)cc2)o1`, -17.9%.

Regarding `COc1cc(OC)c(C(=S)N2CCCC2)cc1OC`, the inhibition was -6.55%. Under `CC(C)c1cc(CN2CCOCC2)cc(C(C)C)c1O` stands -5.85%.

Regarding `Cc1cc(F)ccc1N1CCC(N2CCN(C)C(CCO)C2)CC1` (configuration not stated), the inhibition was -11.3%.

In the case of `CNC1(c2nnnn2-c2c(C)cccc2C)CCOC(C)(C)C1` (configuration not stated), the inhibition was 5.71%. Under `COc1ccc(CNC(=O)C2CCCC2)cc1` stands -3.19%. Regarding `O=C(N[C@@H]1C/C=C\C[C@@H](CC(=O)N(CCO)Cc2ccccc2)C(=O)N[C@H](Cc2ccccc2)COC1=O)OCC1c2ccccc2-c2ccccc21`, the inhibition was -0.76%. Under `Cc1c(CN2CC[C@@H](N3CCN(c4ccccn4)CC3)[C@H](O)C2)[nH]c2ccc(F)cc12` stands -10.1%. Under `CC(C)(C)NC(=O)/C(=C/c1cccnc1)NC(=O)c1ccco1` stands -3.01%. On to `NC1=NC(c2ccc([N+](=O)[O-])cc2)N(c2ccc(F)cc2)C(N)=N1` (configuration not stated), for which the inhibition is 9.95%. The figure for `COc1cccc2oc(CCc3ccccc3)cc(=O)c12` is -20%; for `COc1ccccc1-n1c(SCC(=O)O)nc2sc3c(c2c1=O)CCC3` it is -0.96%. Under `FC(F)(F)c1ccc2c3n(nc2c1)CCN=C3c1ccc(Cl)cc1` stands 6.57%; under `CCOC(=O)c1sc(/N=C/C2=C(O)CC(C)(C)CC2=O)c(C(=O)OCC)c1C`, 22.4%; under `CCOc1cc(/C=N/Nc2cc(C)nc3ccc(C)cc23)ccc1O`, 10.4%. The figure for `CC(=O)N1CCC(N(C(=O)Nc2ccc(Cl)cc2)C(C)C)CC1` is -9.52%.

(Values after PubChem BioAssay AID743093 (The Scripps Research Institute Molecular Screening Center, 2013).)
